HCMV antiviral: human cytomegalovirus inhibition; AID 1259415; hit rate 4.5% among 410,000; activity change, negative = inhibition, % at 57.5 µM; HFF cells, HCMV-luciferase reporter, 72 h; active compounds read low; in the data active = activity change below about -60%; inconclusive = no clear call, values can overlap the other calls; inactive = above about -39%
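Cell-based, HFFs, 1000 cells/well, 16 h 37C; cpds in DMSO + HCMV-luc, MOI 1 PFU/cell; 72 h 37C; OneGlo luminescence after 5 min RT; norm. to buffer vs Salinomycin 10uM.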
Marburg entry inh: Marburg virus entry inhibition | Potency, µM (doses to about 37.8 µM), actives largely listed as inhibitors | Marburg virus pseudotyped entry inhibition, cell reporter | hit rate 1.8% among 300,000 | AID 540276; calls by dose curve; tested in HEK293 cells
Lassa entry inh: Lassa virus entry inhibition; Lassa virus pseudotype entry inhibition, cell reporter; Potency, µM (titrated, usually from 37.9 µM), most hits filed as inhibitors; hit rate 1.2% among 300,000; calls by dose curve; tested in HEK293 cells; also: nearly all actives have a fitted effect of over 50% in size
FMDV antiviral: blocks foot and mouth disease virus | FMDV antiviral cell-based qHTS | Potency, µM (highest dose often 57.9 µM), actives largely listed as inhibitors | hit rate 1.2% among 410,000 | AID 1159524; calls by dose curve; tested in HEK293T cells; also: read-out not given here; nearly all actives have a fitted effect of over 45% in size
HCV inh: blocks hepatitis C virus. hit rate 3.4% among 340,000. Potency, µM (series often up to 41.8 µM), actives largely listed as inhibitors. Huh7.5.1 HCVcc-Cre infection, luciferase reporter, 44 h; active = well fitted inhibition curve with a large enough effect; inconclusive = small, poorly fitted or top-dose-only effect, or another doubt; inactive = no such curve, though single readings can be large or run the other way
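Infectious HCVcc-Cre (~0.5 moi) was added to cells just after compound, with cells seeded 4 h earlier at 1,000 per well. Luciferase activity after 44 h culture reported infection; substrate was incubated 15 min at room temperature before reading.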
Numbers stand for hits; 0 = inactive; ? = inconclusive; - = not tested or not shown; + = active, no number; ! = repeats disagree; [ ] = dose if it differs, or a comment. Only some compounds are listed: those with a hit (about 7.9% of all), similar ones and a draw of the others.

SMILES | HCMV antiviral | Marburg entry inh | Lassa entry inh | FMDV antiviral | HCV inh
C=CCn1c(Oc2ccc(C=O)cc2OCC)nc2c1c(=O)n(C)c(=O)n2C | 0 | - | - | 0 | 0
COc1ccc2c(CNCCc3cccs3)c(C(=O)O)n(Cc3ccccc3C)c2c1 | 0 | - | 0 | 0 | -
CCOc1ccccc1NC(=O)c1ccc(NC(=O)c2ccco2)cc1 | ? | ? | 0 | ? | 10µM
O=C(c1csnn1)N1CCC[C@@]2(CCN(c3ccccc3)C2)C1 | - | - | - | 0 | -
c1ccc(CC2CCN(c3nc4ccccc4n4nnnc34)CC2)cc1 | -101.6 | 0 | 0 | 0 | 0
COc1cc(/C=C/C(=O)O)ccc1OS(=O)(=O)c1ccc(C)cc1 | 0 | 0 | 0 | 0 | 0
Cc1nc2ccccc2c2oc(C(=O)NCCN3CCN(C)CC3)cc12 | -70 | - | - | 0 | 0
O=C(NCCN1CCOCC1)c1ccc2c(c1)N(Cc1ccccc1F)C(=O)c1ccccc1S2(=O)=O | 0 | - | - | 0 | 0
O=C(OCC(=O)N1CCOCC1)c1cc(-c2ccccc2)nc2ccccc12 | 0 | ? | 0 | 0 | 0
COc1ccc(CCNC(=O)NC2CCCCC2)cc1OC | 0 | ? | 0 | 0 | 0
O=C(Nc1cccnc1)Nc1cc(Cl)cc(Cl)c1 | -61 | 0 | 0 | ? | ?
CC1CCN(c2ccc(NC(=O)c3ccc([N+](=O)[O-])o3)cc2)CC1 | -98 | ? | ? | 0 | ?
CCCNC(=O)N1[C@@H]2Cn3c(cccc3=O)[C@H]1[C@@H](C(=O)OC)[C@@H]2CO | 0 | - | - | - | -
NC(=O)CC(NC(=O)Cc1cccc2ccccc12)c1ccc(NCC2CC2)c([N+](=O)[O-])c1 (stereo not drawn) | 0 | - | - | 0 | 0
Cc1ccc(C(C)(C)C)c(SCC(=O)Nc2nnc(C)s2)c1 | ? | 7.1µM | 7.1µM | 0 | ?
COc1ccccc1N1CCN(C(=O)c2nn(-c3ccc(C)cc3)c(=O)n(C)c2=O)CC1 | 0 | - | 0 | 0 | -
Cc1cccc(OCCCC(=O)Nc2ccc(Cl)c(S(=O)(=O)N3CCOCC3)c2)c1 | 0 | - | - | ? | 7.94µM
COc1cc(S(=O)(=O)N2CCOCC2)ccc1NC(=O)COC(=O)c1cc(OC)c(OC)c(OC)c1 | 0 | 0 | 0 | 0 | 0
NC1CCN(c2cccc(Cl)n2)CC1 | - | ? | 0 | 0 | -
CN(CC1COCCO1)C(=O)c1cnn(-c2ncc3c(n2)-c2ccccc2CC3)c1C1CC1 (stereo not drawn) | - | - | - | 0 | -
C[C@@H]1CCCCO[C@H](CN(C)S(=O)(=O)c2ccccc2)[C@@H](C)CN([C@H](C)CO)C(=O)c2cc(NC(=O)Cc3ccccc3)ccc2O1 | 0 | - | - | 0 | -
CC1CCC(NC(=O)C2c3ccccc3C(=O)N2Cc2cccs2)CC1 (stereo not drawn) | 0 | 0 | 3.55µM | 0 | 0
COCCN(C(=O)c1csnn1)C(C(=O)NC1CCCCC1)c1ccc(Cl)cc1 (stereo not drawn) | -99.2 | ? | ? | 0 | 0
O=C(c1ccc(S(=O)(=O)c2cccc(Cl)c2)c([N+](=O)[O-])c1)N1CCN(Cc2ccccc2)CC1 | 0 | ? | ? | 11.2µM | ?
CCN(CC)CCN(C(=O)c1ccco1)c1nc2c(C)c(C)ccc2s1 | ? | - | 0 | 0 | -
SMILES | HCMV antiviral | Marburg entry inh | Lassa entry inh | FMDV antiviral | HCV inh
Cc1c(Cl)cccc1N1C(=O)[C@@H]2[C@H](ON(c3ccccc3)[C@H]2c2cccnc2)C1=O | - | 0 | - | - | -
Cc1ccnc(NC(=O)c2ccc(Cl)c(NC(=O)c3ccccc3C)c2)c1 | - | - | - | 0 | ?
c1csc(-c2csc3ncnc(NCCCN4CCOCC4)c23)c1 | -66.8 | ? | 0 | ? | ?
CCO[C@@H]1C[C@@]1(C=C[C@@H](C)[C@H](OC)c1ccccc1Br)C(=O)OC | - | 0 | - | - | -
Cc1cccc(OCCC(=O)Nc2ccc(C)c(S(=O)(=O)N3CCCCC3)c2)c1 | -64.5 | ? | ? | 0 | 3.16µM
CN(C(=O)COC(=O)c1cc(-c2ccc(Cl)s2)nc2ccccc12)C1CCS(=O)(=O)C1 (stereo not drawn) | 0 | - | - | 0 | 10µM
CN1CCN(c2ccccc2NC(=O)c2ccc(Br)o2)CC1 | 0 | 0 | 0 | 0 | ?
Cc1cc(Cl)ccc1NC(=S)NCc1ccc(Cl)cc1 | 0 | 0 | 0 | 0 | ?
COc1ccccc1OCC(=O)NNC(=O)Nc1ccc(Cl)cc1 | -63.8 | ? | ? | 0 | 0
Cc1cc(C)c2c(CN(C)Cc3ccccc3)cc(=O)oc2c1 | 0 | - | 9.96µM | 0 | -
CCC1CSC(=Nc2ccc(C)cc2)N1C(=O)CN1C(=O)NC2(CCCC2)C1=O (stereo not drawn) | 0 | ? | 10µM | 0 | -
CCCC=CC1C(=O)[C@@H]2O[C@H]2C2(OCC(CC)(CC)CO2)C1CO (stereo partly drawn) | - | 0 | - | - | -
CCOC(=O)/C=C/COc1ccccc1[N+](=O)[O-] | -63.1 | 0 | 0 | 0 | 0
CCOc1cc(N2CCOCC2)c(OCC)cc1NC(=O)Cc1cccc2ccccc12 | 0 | ? | 0 | 0 | 14µM
C=CCn1c(SCC(=O)c2cccs2)nc2sc(C)cc2c1=O | 0 | 0 | ? | 31.6µM | ?
CCc1ccc(CN2CCC(n3nccc3NC(=O)c3ccccc3Cl)CC2)cc1 | 0 | ? | ? | 31.6µM | ?
CS(=O)(=O)c1ncc(Cl)c(C(=O)Nc2ccc(OC(F)F)cc2)n1 | - | ? | ? | 20µM | ?
Cc1cccc(NC(=O)NC2CCCCCCC2)c1 | 0 | - | - | 0 | 0
COc1ccccc1CNC(=S)Nc1ccc2nc(N3CCN(C)CC3)cc(C)c2c1 | 0 | ? | 0 | 0 | 0
Nc1ccc(CCc2ccccn2)cc1 | 0 | 0 | ? | 0 | 0
O=C(Nc1ccncc1)Nc1cccc(C(F)(F)F)c1 | -80 | - | - | 0 | 0
O=C(Oc1ccccc1)c1cc(O)c(O)c(O)c1 | - | - | - | 0 | -
CC(=O)c1c(O)c(C)c(O)c2c1OC1=Cc3c(c(C)nn3C)C(=O)C12C (stereo not drawn) | 0 | - | - | ? | -
Nc1ccc(-c2nc3ccc(-c4nc5ccccc5o4)cc3[nH]2)cc1 | 0 | 7.08µM | 0 | 0 | ?
CCCCN(CCCC)Cc1cc(=O)oc2cc(C)cc(C)c12 | 0 | - | 0 | 0 | -
COc1ccc(CCN2C(=O)CSC2=Nc2ccc(C(C)C)cc2)cc1OC | ? | ? | 1.4µM | 20µM | 0
Cc1ccc(N2C(N)=NC(N)=NC23CCCC3)c(C)c1 | -67 | 0 | 0 | 0 | 0
COc1ccc(Cl)cc1C(=O)NCCc1ccc(S(=O)(=O)NC(=O)NC2CCCCC2)cc1 | -63 | ? | 0 | 0 | 0[8.37 µM]
CC(C)(C)[S+](=O)([O-])/C(C#N)=C/NC1=NCCCC1 | - | 0 | - | - | -

Screening results: PubChem BioAssay, National Center for Advancing Translational Sciences (NCATS)
